Among the data in PubChem BioAssay AID493074 (National Center for Advancing Translational Sciences (NCATS), 2011) are Potency values, retold here.

Some of the results follow. Results filed as inconclusive are left out. Calls of active or inactive are those of the source. Calls come from the whole dose curve; as a rule, active = well fitted cell-killing curve with a large enough effect; inconclusive = small, poorly fitted or top-dose-only effect; inactive = no such curve, though single readings can be large or run the other way.

The nature of this test: H358 Cell Viability Secondary Assay for qHTS Assay for Epigenetic Modulators: Round 2. The settings on record: H358 NSCLC viability, ATP luminescence, 72 h. The text has this:
NIH Molecular Libraries Screening Centers Network [MLSCN] NIH Chemical Genomics Center [NCGC] MLSCN Grant: 1 X01 MH079860-01 Assay Provider: Elisabeth D. Martinez, University of Texas SW Medical Center NCGC Assay Overview: This secondary assay characterizes selected actives identified in the qHTS of the Locus Derepression (LDR) assay (PubChem AID 1865). The LDR assay detects the derepression of a GFP reporter that is stably integrated in a region of the genome of murine c127i mammary cells that is presumably silenced. Compounds that cause derepression of the locus to express GFP are identified by enumerating GFP positive cells using a laser-scanning microplate cytometer. Selected LDR actives were assayed for killing of H358 non-small cell lung carcinoma (NSCLC) cells. […] Cell viability was measured using a luminescence-based detection reagent that measures cellular ATP levels.
NCGC Assay Protocol Summary H358 cells were seeded at 125 cells/5 uL/well in white, solid bottom, 1536 well plates (Greiner). […] Plates were incubated 72 hours at 37deg C and 5% CO2, then 3.5 uL/well CellTiter-Glo(R) (Promega) detection reagent was added, plates were incubated at ambient temperature for 10 minutes and luminescence was measured by a ViewLux (Perkin Elmer) reader. […] A quantitative high-throughput screen identifies potential epigenetic modulators of gene expression. […]
In the case of `O=C1NC(=O)N(CCc2ccc(F)cc2)C(=O)/C1=C/C=C/c1ccccc1`, the Potency was 8.88 µM (active).
